The results in this text go back to PubChem BioAssay (EPA / NIEHS).

Values joined by “and” are separate entries in the source; they are usually repeats but may differ in a detail not shown here. Equal entries are not always repeated. Records with an inconclusive call do not appear. Some compounds were tested as several samples or in several runs, with calls that do not always agree. Active and inactive are the calls of the source. How the source made its calls, unless noted: active means hit-call score of the fitted dose curve at least 0.9, where 1 is the maximum; inactive means score below 0.9.

Assay [1] addresses Paired box protein Pax-6 (Homo sapiens) (UniProt P26367). Put plainly: ATG_Pax6_CIS: Attagene CIS-FACTORIAL HepG2 Assay for human Paired Box 6 (PAX6) (AID 2282956). To be noted: HepG2 CIS-FACTORIAL PAX6 reporter transcription, RNA readout; actives raise or lower the signal. An outline of the steps: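 Multiplexed cis-reporter HepG2 system; 24 h treatment; reporter mRNA read by RT-PCR/CE fluorescence; bidirectional fit vs DMSO.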

A short description of assay [2]: ATG_PXRE_CIS: Attagene CIS-FACTORIAL HepG2 Assay for human Pregnane X Receptor Element (PXRE) (AID 2282957). To be noted: HepG2 Attagene CIS-FACTORIAL PXRE reporter, mRNA; actives raise or lower the signal. An outline of the steps:
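HepG2 cells transiently transfected with cis-regulated multiple reporter transcription units; endogenous factor activity measured as reporter mRNA 24 h after dosing. RT-PCR, fluorescent primer extension, HpaI digestion, capillary electrophoresis; bidirectional fit versus DMSO baseline.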

The nature of assay [3]: ATG_RORE_CIS: Attagene CIS-FACTORIAL HepG2 Assay for human RAR-related Orphan Receptor Element (RORE) (AID 2282959). The conditions noted are these: HepG2 Attagene cis-factorial RORE reporter, mRNA; actives raise or lower the signal. In short, it runs like this:
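Endogenous factor activity at a cis response element is read as reporter transcript levels in HepG2 cells, 24 h post-dose. Transcripts are quantified by RT-PCR with capillary electrophoresis, and data fitted in both directions against DMSO.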

Assay [4] can be described thus: ATG_Sox_CIS: Attagene CIS-FACTORIAL HepG2 Assay for human SRY-box transcription factor (SOX) (AID 2282960). To be noted: HepG2 Attagene cis-factorial SOX reporter, mRNA; actives raise or lower the signal. An outline of the steps:
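Measures mRNA induction of a SOX1-associated reporter in HepG2 after 24 h dosing. Fluorescently labelled RT-PCR fragments are separated by capillary electrophoresis, and gain or loss relative to DMSO control is fitted.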

Assay [5] concerns the target Transcription factor Sp1 (Homo sapiens) (UniProt P08047). Put plainly: ATG_Sp1_CIS: Attagene CIS-FACTORIAL HepG2 Assay for human Specificity Protein 1 (Sp1) (AID 2282961). The conditions noted are these: HepG2 Sp1 cis-reporter transcription, actives raise or lower the signal. In short, it runs like this:
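Cells: HepG2, transiently transfected with cis-regulated multiplexed reporters. Exposure: 24 h. Detection: reporter transcripts amplified, fluorescently labeled, restriction-digested and sized by capillary electrophoresis. Analysis: bidirectional fit relative to DMSO.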

Assay [6] can be described thus: ATG_SREBP_CIS: Attagene CIS-FACTORIAL HepG2 Assay for human Sterol Regulatory Element Binding (SREBP) (AID 2282962). To be noted: HepG2 Attagene cis-factorial SREBP reporter, mRNA; actives raise or lower the signal. In short, it runs like this: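 mRNA induction of transfected cis-promoter reporters in HepG2 cells, 24 h post-dose. Detection: RT-PCR with 6-FAM-labelled products, HpaI digest, capillary electrophoresis. DMSO served as negative control and baseline.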

Assay [7] concerns the target Signal transducer and activator of transcription 3 (Homo sapiens) (UniProt P40763). Put plainly: ATG_STAT3_CIS: Attagene CIS-FACTORIAL HepG2 Assay for human Signal Transducer and Activator of Transcription 3 (STAT3) (AID 2282963). To be noted: HepG2, Attagene cis-factorial STAT3 reporter transcription; actives raise or lower the signal. An outline of the steps:
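Endogenous STAT3-responsive cis-element activity was read in transiently transfected HepG2 cells after 24 h treatment. Reporter transcripts were quantified via RT-PCR and capillary electrophoresis, with DMSO as negative control and bidirectional curve fitting.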

Assay [8] can be described thus: ATG_TA_CIS: Attagene CIS-FACTORIAL HepG2 Assay for human TA Basal Promoter (AID 2282964). The conditions noted are these: HepG2 Attagene CIS-factorial TA basal promoter reporter; actives raise or lower the signal. In short, it runs like this: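 Steps: transfect HepG2 with MRTUs; dose 24 h; isolate RNA, DNase-treat, reverse-transcribe; PCR and FAM-label reporter cDNA; digest with HpaI 2h at 37 C; run capillary electrophoresis. Activity fitted both directions against DMSO.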

Assay [9] is described as follows: ATG_TCF_b_cat_CIS: Attagene CIS-FACTORIAL HepG2 Assay for human T-Cell-Factor with beta-catenin (TCF/b-cat) (AID 2282965). To be noted: HepG2 TCF/beta-catenin cis-reporter transcription, actives raise or lower the signal. In short, it runs like this: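 Endogenous TCF/LEF activity read as reporter transcript level via RT-PCR and capillary electrophoresis fluorescence in transfected HepG2, 24 h exposure; gain or loss of signal fitted against DMSO controls.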

A short description of assay [10]: ATG_TAL_CIS: Attagene CIS-FACTORIAL HepG2 Assay for human TAL Basal Promoter (AID 2282966).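 Further: background control endpoint measuring basal TAL promoter reporter mRNA not a specific factor.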 To be noted: HepG2 Attagene cis-factorial TAL promoter reporter; actives raise or lower the signal. An outline of the steps:
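HepG2 cells were transiently transfected with promoter-driven multiplexed reporter units and dosed for 24 h. Reporter mRNA was measured by RT-PCR with capillary electrophoresis fluorescence; bidirectional fits used DMSO as baseline, serving as a background control.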

Assay [11] can be described thus: ATG_TGFb_CIS: Attagene CIS-FACTORIAL HepG2 Assay for human Transforming Growth Factor (TGF) (AID 2282967). The conditions noted are these: HepG2 Attagene CIS TGFb reporter, mRNA transcription; actives raise or lower the signal. In short, it runs like this:
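Cells were dosed for 24 hours, after which total RNA was reverse-transcribed and reporter sequences amplified, labeled and sized by capillary electrophoresis. Activity was fitted in both directions against DMSO.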

Assay [12] is described as follows: ATG_VDRE_CIS: Attagene CIS-FACTORIAL HepG2 Assay for human Vitamin D Receptor Element (VDRE) (AID 2282968). The conditions noted are these: HepG2 VDRE cis-reporter transcription, actives raise or lower the signal. In short, it runs like this:
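Reporter mRNA induction, quantified by capillary electrophoresis of fluorescently labelled RT-PCR products, was read 24 h after dosing HepG2 cells carrying transiently transfected cis-regulated reporter units; gain or loss relative to DMSO.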

Assay [13] deals with Steroid hormone receptor ERR1 (Homo sapiens) (UniProt P11474). Put plainly: ATG_ERRa_TRANS: Attagene TRANS-FACTORIAL HepG2 Assay for human Estrogen-Related Receptor alpha (ERRa) (AID 2282971; active means hit-call score of the fitted dose curve at least 0.9, where 1 is the maximum). The conditions noted are these: HepG2 Attagene TRANS reporter, ERRa transactivation. An outline of the steps: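 HepG2 cells transiently transfected with multiplexed GAL4-UAS reporter units reading chimeric ERRa-Gal4 activity; 24 h compound exposure. Reporter mRNA measured by RT-PCR, 6-FAM labelling, HpaI digest and capillary electrophoresis; gain of signal fitted versus DMSO baseline.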

The target in assay [14] is X-box-binding protein 1 (Homo sapiens) (UniProt P17861). Put plainly: ATG_Xbp1_CIS: Attagene CIS-FACTORIAL HepG2 Assay for human X-box Binding Protein 1 (XBP1) (AID 2282972). To be noted: HepG2 XBP1 cis-element reporter, Attagene multiplex; actives raise or lower the signal. An outline of the steps:
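Fluorescence-labelled cDNA fragments from reporter transcripts, separated by capillary electrophoresis, give the signal. Source: HepG2 cells transfected with promoter-driven reporter units, harvested 24 h post-dose. DMSO served as reference for bidirectional curve fitting.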

Assay [15] is described as follows: ATG_M_19_TRANS: Attagene TRANS-FACTORIAL HepG2 Assay for M19 Transcription Factor (Internal Marker) (AID 2282974; active means hit-call score of the fitted dose curve at least 0.9, where 1 is the maximum). To be noted: HepG2 Attagene TRANS-FACTORIAL M19 internal marker reporter. An outline of the steps: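 Reporter mRNA induction was measured in transfected HepG2 cells 24 h after dosing. Endpoint fitted upward relative to DMSO and serves as a background control within the multiplexed TRANS panel.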

Assay [16] can be described thus: ATG_GAL4_TRANS: Attagene TRANS-FACTORIAL HepG2 Assay for GAL4 (Internal Marker) (AID 2282976; active means hit-call score of the fitted dose curve at least 0.9, where 1 is the maximum). The conditions noted are these: HepG2 Attagene TRANS GAL4 internal marker reporter. An outline of the steps:
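HepG2 cells transiently transfected with multiplexed GAL4-UAS reporter constructs were dosed for 24 h. Reporter mRNA was measured by RT-PCR, 6-FAM primer extension, HpaI digestion and capillary electrophoresis, and gain of signal was fitted relative to DMSO.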

The nature of assay [17]: ATG_PPRE_CIS: Attagene CIS-FACTORIAL HepG2 Assay for human Peroxisome Proliferator-activated Response Element (PPRE) (AID 2282958). The conditions noted are these: HepG2 PPRE cis-element reporter, Attagene transcription factor profiling; actives raise or lower the signal. In short, it runs like this: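 In this cell-based multiplex, a PPRE cis element drives a reporter sequence in transiently transfected HepG2 cells. Following 24 h treatment, labeled cDNA amplicons are sized and quantified by capillary electrophoresis, with DMSO defining baseline.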

The target of assay [18] is Estrogen receptor (Homo sapiens) (UniProt P03372). Put plainly: ATG_ERa_TRANS: Attagene TRANS-FACTORIAL HepG2 Assay for human Estrogen Receptor alpha (ERa) (AID 2282970; active means hit-call score of the fitted dose curve at least 0.9, where 1 is the maximum). To be noted: HepG2 Attagene TRANS ERa GAL4 reporter, mRNA. In short, it runs like this: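 HepG2 cells transiently transfected with multiplexed GAL4-UAS reporter units; ERa activity read via exogenous chimeric NR-Gal4 protein. After 24 hour compound exposure, reporter mRNA measured by RT-PCR with 6-FAM labelling and capillary electrophoresis; gain-of-signal fitted relative to DMSO.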

Assay [19] deals with Estrogen-related receptor gamma (Homo sapiens) (UniProt P62508). Put plainly: ATG_ERRg_TRANS: Attagene TRANS-FACTORIAL HepG2 Assay for human Estrogen-Related Receptor gamma (ERRg) (AID 2282977; active means hit-call score of the fitted dose curve at least 0.9, where 1 is the maximum;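 further: hits increase reporter signal over DMSO so potencies reflect activators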). The conditions noted are these: HepG2 Attagene TRANS reporter, ERRg transactivation. In short, it runs like this:
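Transfect HepG2 with multiple GAL4-UAS reporter transcription units; dose chemicals 24 h; isolate RNA, reverse-transcribe with oligo(dT), PCR-amplify, label with 6-FAM, digest with HpaI; size fragments by capillary electrophoresis. DMSO serves as negative control.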

X-box-binding protein 1 (Homo sapiens), sequence (P17861 whole entry, looked up, the tested form may be a part): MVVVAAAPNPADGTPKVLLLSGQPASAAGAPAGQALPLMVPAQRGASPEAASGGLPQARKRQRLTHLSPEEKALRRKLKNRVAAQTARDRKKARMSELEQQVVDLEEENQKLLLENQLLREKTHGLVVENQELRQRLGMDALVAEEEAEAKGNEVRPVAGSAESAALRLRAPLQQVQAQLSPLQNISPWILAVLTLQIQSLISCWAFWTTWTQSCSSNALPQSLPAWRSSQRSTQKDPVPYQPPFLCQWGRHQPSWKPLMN
Steroid hormone receptor ERR1 (Homo sapiens), sequence (P11474 whole entry, looked up, the tested form may be a part): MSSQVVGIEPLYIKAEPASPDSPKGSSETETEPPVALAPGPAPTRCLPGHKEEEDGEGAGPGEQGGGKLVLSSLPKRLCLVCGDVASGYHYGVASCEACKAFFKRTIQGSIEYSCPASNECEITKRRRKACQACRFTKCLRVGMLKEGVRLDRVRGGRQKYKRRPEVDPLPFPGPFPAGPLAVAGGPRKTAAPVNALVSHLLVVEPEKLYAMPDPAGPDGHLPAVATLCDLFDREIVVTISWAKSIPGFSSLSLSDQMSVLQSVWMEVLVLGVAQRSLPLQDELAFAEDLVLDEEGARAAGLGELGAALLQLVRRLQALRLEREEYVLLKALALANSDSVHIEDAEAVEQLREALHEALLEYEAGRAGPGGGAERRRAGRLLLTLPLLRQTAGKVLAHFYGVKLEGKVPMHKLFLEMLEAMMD
Signal transducer and activator of transcription 3 (Homo sapiens), sequence (P40763 whole entry, looked up): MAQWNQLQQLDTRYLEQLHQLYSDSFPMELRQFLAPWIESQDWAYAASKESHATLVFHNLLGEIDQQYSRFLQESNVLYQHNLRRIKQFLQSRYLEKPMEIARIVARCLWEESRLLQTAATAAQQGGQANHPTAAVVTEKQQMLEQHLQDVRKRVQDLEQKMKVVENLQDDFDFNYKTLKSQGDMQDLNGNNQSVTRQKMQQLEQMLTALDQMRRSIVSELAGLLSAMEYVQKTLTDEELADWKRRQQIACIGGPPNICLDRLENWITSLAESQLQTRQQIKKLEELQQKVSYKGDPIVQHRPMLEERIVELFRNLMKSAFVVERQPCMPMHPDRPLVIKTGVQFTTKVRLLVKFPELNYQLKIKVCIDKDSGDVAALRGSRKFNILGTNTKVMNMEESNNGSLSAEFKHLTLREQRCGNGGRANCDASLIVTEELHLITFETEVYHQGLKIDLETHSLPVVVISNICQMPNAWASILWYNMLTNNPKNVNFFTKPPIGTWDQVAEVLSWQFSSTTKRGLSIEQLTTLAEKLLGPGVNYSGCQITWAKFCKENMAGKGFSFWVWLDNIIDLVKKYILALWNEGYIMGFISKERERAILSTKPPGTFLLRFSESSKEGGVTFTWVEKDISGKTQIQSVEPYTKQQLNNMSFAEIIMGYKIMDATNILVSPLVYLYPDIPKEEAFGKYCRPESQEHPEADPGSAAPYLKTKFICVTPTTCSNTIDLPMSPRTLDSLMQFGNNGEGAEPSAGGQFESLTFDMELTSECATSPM
Estrogen-related receptor gamma (Homo sapiens), sequence (P62508 whole entry, looked up, the tested form may be a part): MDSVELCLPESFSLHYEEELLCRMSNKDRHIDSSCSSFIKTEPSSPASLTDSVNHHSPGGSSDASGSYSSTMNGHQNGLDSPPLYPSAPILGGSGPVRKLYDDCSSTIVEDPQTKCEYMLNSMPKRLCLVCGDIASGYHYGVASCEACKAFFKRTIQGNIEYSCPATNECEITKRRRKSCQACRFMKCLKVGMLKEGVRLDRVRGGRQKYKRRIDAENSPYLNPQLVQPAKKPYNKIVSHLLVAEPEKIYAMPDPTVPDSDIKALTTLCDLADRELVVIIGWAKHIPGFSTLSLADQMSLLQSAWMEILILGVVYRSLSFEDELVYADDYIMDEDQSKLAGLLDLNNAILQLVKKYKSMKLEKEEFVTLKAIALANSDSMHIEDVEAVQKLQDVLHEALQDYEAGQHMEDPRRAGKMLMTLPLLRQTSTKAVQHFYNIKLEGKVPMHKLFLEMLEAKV
Transcription factor Sp1 (Homo sapiens), sequence (P08047 whole entry, looked up): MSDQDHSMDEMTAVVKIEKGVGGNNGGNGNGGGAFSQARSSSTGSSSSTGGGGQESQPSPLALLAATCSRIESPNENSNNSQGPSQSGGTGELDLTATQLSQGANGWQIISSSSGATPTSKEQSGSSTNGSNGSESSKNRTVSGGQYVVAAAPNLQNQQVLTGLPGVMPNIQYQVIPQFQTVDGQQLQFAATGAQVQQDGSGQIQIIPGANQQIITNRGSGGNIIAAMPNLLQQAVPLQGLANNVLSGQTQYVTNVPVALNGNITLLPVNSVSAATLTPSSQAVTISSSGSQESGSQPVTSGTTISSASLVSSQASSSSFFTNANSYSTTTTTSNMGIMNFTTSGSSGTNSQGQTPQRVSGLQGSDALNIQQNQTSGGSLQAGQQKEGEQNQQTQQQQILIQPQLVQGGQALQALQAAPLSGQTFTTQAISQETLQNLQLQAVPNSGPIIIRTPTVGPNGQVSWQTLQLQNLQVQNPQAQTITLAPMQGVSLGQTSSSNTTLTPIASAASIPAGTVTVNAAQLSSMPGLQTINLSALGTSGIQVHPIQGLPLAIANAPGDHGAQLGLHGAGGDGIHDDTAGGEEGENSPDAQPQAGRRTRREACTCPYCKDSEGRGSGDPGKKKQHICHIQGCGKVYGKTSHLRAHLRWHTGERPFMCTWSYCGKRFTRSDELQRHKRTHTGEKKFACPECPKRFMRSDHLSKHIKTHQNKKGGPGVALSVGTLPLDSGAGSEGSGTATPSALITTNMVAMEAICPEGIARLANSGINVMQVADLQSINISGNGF
Paired box protein Pax-6 (Homo sapiens), sequence (P26367 whole entry, looked up): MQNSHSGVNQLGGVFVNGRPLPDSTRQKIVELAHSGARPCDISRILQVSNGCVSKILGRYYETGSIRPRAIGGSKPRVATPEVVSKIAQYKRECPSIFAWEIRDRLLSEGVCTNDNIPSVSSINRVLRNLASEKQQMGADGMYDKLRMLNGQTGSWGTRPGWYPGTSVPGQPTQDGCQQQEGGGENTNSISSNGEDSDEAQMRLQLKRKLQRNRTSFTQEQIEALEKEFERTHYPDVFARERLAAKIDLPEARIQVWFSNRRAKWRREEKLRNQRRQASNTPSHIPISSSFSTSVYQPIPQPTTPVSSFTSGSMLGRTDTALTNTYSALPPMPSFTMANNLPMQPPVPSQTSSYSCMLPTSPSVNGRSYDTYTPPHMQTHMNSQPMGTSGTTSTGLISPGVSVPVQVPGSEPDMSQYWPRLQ
Estrogen receptor (Homo sapiens), sequence (P03372 whole entry, looked up, the tested form may be a part): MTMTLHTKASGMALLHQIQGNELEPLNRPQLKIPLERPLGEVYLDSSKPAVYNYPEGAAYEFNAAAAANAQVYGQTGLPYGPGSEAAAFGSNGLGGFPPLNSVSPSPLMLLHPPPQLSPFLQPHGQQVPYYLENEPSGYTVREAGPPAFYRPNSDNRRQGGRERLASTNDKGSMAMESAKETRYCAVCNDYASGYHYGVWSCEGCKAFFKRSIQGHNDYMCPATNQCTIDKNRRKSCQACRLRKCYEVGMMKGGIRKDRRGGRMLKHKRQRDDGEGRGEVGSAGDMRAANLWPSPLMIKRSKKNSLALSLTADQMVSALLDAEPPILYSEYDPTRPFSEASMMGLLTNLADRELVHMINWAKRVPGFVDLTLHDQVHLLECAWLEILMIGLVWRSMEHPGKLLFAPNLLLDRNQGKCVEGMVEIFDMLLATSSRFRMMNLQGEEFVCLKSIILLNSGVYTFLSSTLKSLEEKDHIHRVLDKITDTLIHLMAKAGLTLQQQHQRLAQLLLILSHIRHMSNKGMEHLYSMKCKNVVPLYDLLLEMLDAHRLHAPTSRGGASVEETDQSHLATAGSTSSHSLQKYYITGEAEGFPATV

In general, AC50 refers to the concentration at which the activity in the assay is half-maximal. `CCCCCCCCCC(=O)O`: the call in [1], in assay [2], in [3], in [4], in assay [5] and in [6] was inactive. The compound was called inactive in assay [7], in assay [8], in [9], in assay [10], in [11] and in assay [12]. Further, the compound was classed as inactive in assay [13], in assay [14], in [15] and in [16]. For the same compound, the AC50 in assay [2] is 27.4 µM (active); in [6] it was 104 µM (active).

As for `CC(O)CC(C)(C)O` (stereo not given), the result in assay [1], in assay [2], in assay [3], in assay [4], in assay [5] and in assay [6] was inactive. For the same compound, the compound was classed as inactive in assay [7], in assay [8], in assay [10], in [11], in assay [12] and in assay [15]. For the same compound, the call in assay [16] was inactive. In assay [2], the AC50 is 37.5 µM (active).

On to `OC12N=C(c3ccccc3)SC1Cc1cc(Cl)ccc12` (stereo not given), for which the call in [1], in assay [3], in assay [4], in [5], in assay [6] and in assay [7] was inactive. In addition, the compound was classed as inactive in [8], in assay [9], in assay [10], in [11], in assay [12] and in [13]. The call in assay [15], in assay [16] and in [19] was inactive. The figures for the AC50 in assay [2], in [17] and in assay [18] were 4.27 µM (active), 0.0507 µM (active) and 3.97 µM (active), respectively.

Consider `COCC(C)OCC(C)OCC(C)O` (stereo not given), for which the compound was called inactive in assay [1], in [2], in assay [17], in assay [3], in [4] and in assay [5]. Further, the compound was classed as inactive in assay [6], in [7], in assay [8], in [9], in assay [10] and in [11]. Further, the result in [12], in assay [18], in assay [14] and in assay [19] was inactive.

`CCCCCCCCCCCC[N+](C)(C)C`: the call in assay [1], in assay [2], in assay [17], in [3], in [4] and in [5] was inactive. Further, the compound was called inactive in [7], in assay [8], in assay [9], in assay [10], in assay [11] and in assay [12]. The call in assay [15] was inactive. The AC50 in assay [2] was 1.26 µM (active); in assay [6], 26.1 µM (active) and 25.6 µM (active).

Consider `C[C@]12CC[C@@H]3c4ccc(O)cc4CC[C@H]3[C@@H]1CC[C@H]2O`, for which the result in assay [1], in assay [2], in assay [17], in assay [3], in assay [4] and in assay [5] was inactive. Moreover, the outcome in assay [6], in [7], in assay [8], in [10], in assay [11] and in assay [12] was inactive. Further, the call in assay [13], in assay [15], in assay [16] and in [19] was inactive. For the same compound, the AC50 in [2] was 7.87 µM (active) and 6.41 µM (active) and 4.84 µM (active); in assay [6], 27.6 µM (active); in assay [12] it was 19.8 µM (active).
